Reference: PubChem BioAssay (EPA / NIEHS)
Values joined by “and” are separate entries in the source; they are usually repeats but may differ in a detail not shown here. Equal values may be shown once. The source holds several records for some structures; these can differ, active in one and inactive in another. Active and inactive are the calls of the source. The calls were made as follows: active = hit-call score of the fitted dose curve at least 0.9, where 1 is the maximum; inactive = score below 0.9.

Test: ATG_PXRE_CIS: Attagene CIS-FACTORIAL HepG2 Assay for human Pregnane X Receptor Element (PXRE) (AID 2282957)
Details: HepG2 Attagene CIS-FACTORIAL PXRE reporter, mRNA; actives raise or lower the signal
Experimental: ATG_CIS is a cell-based, multiplexed-readout assay that uses HepG2, a human liver cell line, with measurements taken at 24 hours after chemical dosing in a 24-well plate.ATG_PXRE_CIS is one of 52 assay component(s) measured or calculated from the ATG_CIS assay. It is designed to make measurements of mRNA induction, a form of inducible reporter, as detected with fluorescence intensity signals by Reverse transcription polymerase chain reaction (RT-PCR) and Capillary electrophoresis technology.Data from the assay component ATG_PXRE_CIS was analyzed into 1 assay endpoint. This assay endpoint, ATG_PXRE_CIS, was analyzed with bidirectional fitting relative to DMSO as the negative control and baseline of activity. Using a type of inducible reporter, measures of mRNA for gain or loss-of-signal activity can be used to understand the reporter gene at the transcription factor-level as they relate to the gene NR1I2. Furthermore, this assay endpoint can be referred to as a primary readout, because this assay has produced multiple assay endpoints where this one serves a reporter gene function. To generalize the intended target to other relatable targets, this assay endpoint is annotated to the nuclear receptor intended target family, where the subfamily is non-steroidal.
Human liver HepG2 cells are transiently transfected with multiple reporter transcription units (MRTUs) in 6-well plates using FuGene 6 reagent (Roche; 3 ml FuGene/1 mg DNA). The MRTU constructs are regulated by a cis-regulating element (promoter). […] A major difference between the CIS and TRANS system is that in CIS activities of endogenous TFs are measured, whereas the TRANS assay evaluates changes in activities of exogenous, chimeric NR-Gal4 proteins. […] At the end of 24 hour incubation, total RNA was isolated using TriZol reagent (Invitrogen). The isolated RNA is then reverse-transcribed using oligo(dT) primer and Mo-MLV reverse transcriptase (Invitrogen) with DNAse I (Ambion) treatment for 30 min. The one-tenth of the produced cDNA was amplified by PCR using Taq DNA polymerase (Invitrogen) and two reporter sequence-specific primers. The PCR products were fluorescently labeled by primer extension with 6-arboxyfluorescein (6-FAM) 5'-labeled reporter sequence-specific primer (2 min at 95 C, 20 s at 68 C and 10 min at 72 C) and these products were digested with 5U of HpaI (New England Biolabs) for 2h at 37 C. The fragments were purified using Qiaquick PCR columns (Qiagen), analyzed on an ABI 3130xL genetic analyzer (Applied Biosystems) with peak positions identified by using a set of X-rhodamine (ROX)-labeled MapMarker1000 molecular weight standards (BioVentures). The raw capillary electrophoresis data was processed using Attagraph software (Attagene).

SMILES	outcome	AC50
Cc1ccc(N)cc1Cl	inactive	
CC1CN1P(=O)(N1CC1C)N1CC1C (stereo not given)	inactive	
CCN(CC)C(=O)Cl	inactive	
Nc1cccc2ccccc12		25.7 µM (active)
CN(CCCC(=O)c1cccnc1)N=O		27.2 µM (active)
C1CCC(NC2CCCCC2)CC1		16.7 µM (active)
COc1cc(-c2ccc(N)c(OC)c2)ccc1N	inactive	25.2 µM (active)
CC(C)(c1ccccc1)c1ccc(O)c(C(C)(C)c2ccccc2)c1		0.156 µM (active)
C=CC(=O)OCCCCCC(C)C		69.5 µM (active)
c1cc[c]([Hg][c]2ccccc2)cc1	inactive	
ClC(Cl)=C(Cl)C(Cl)=C(Cl)Cl		130 µM (active)
COC[C@H](C)N(C(=O)CCl)c1c(C)csc1C		30.6 µM (active)
CN(C)N=O		100 µM (active) and 55.8 µM (active)
C[C@@H](Oc1ccc(Cl)cc1Cl)C(=O)O	inactive	
COP(=S)(OC)Oc1ccc(Sc2ccc(OP(=S)(OC)OC)cc2)cc1		2.83 µM (active)
C=CC#N	inactive	
Nc1ccc(-c2ccc(N)c(Cl)c2)cc1Cl		27.4 µM (active)
N#Cc1ccccn1	inactive	
O=[N+]([O-])c1ccc2c3c(cccc13)CC2		4.23 µM (active)

SMILES	outcome	AC50
COc1ccc(C=O)cc1OC		32 µM (active)
COS(=O)(=O)c1ccc(C)cc1	inactive	
CCC(C)(C)c1ccc(O)c(C(C)(C)CC)c1		2.73 µM (active)
CC(=O)C(Cl)C(=O)N(C)C (stereo not given)	inactive	
CC(Br)C(=O)O (stereo not given)	inactive	
OCc1ccco1		39.7 µM (active)
CC(=O)c1cc(C(C)(C)C)cc2c1CCC2(C)C		5.72 µM (active)
Oc1c(I)cc(I)cc1I	inactive	
COP(=O)(OC)O/C(=C\Cl)c1cc(Cl)c(Cl)cc1Cl		1.4 µM (active)
COc1cccc(C=O)c1	inactive	
[O-][Cl+2]([O-])O		69 µM (active)
ClCc1cccnc1	inactive	
CC(C)(C)c1cc(O)ccc1O		4.27 µM (active)
O=C(O)C(Cl)(Cl)Cl	inactive	71.7 µM (active)
c1ccc(N=NNc2ccccc2)cc1		25.8 µM (active)
CCOP(=S)(OCC)Oc1nc(Cl)c(Cl)cc1Cl		5.24 µM (active)
Clc1ccc(COC(Cn2ccnc2)c2ccc(Cl)cc2Cl)cc1 (stereo not given)		0.697 µM (active)
C[C@]12CCC(=O)C[C@@H]1CC[C@@H]1[C@@H]2CC[C@]2(C)[C@@H](O)CC[C@@H]12		23.4 µM (active) and 23.5 µM (active) and 9.49 µM (active)
COc1ccccc1OC	inactive	
